Tests used:
Experiment in all cases: log2 ratio of Biotin-Ahx-Ub-VS probe labelling (fragment/DMSO); higher = less target engagement (more negative = stronger competition), active = hit call of the paper (q ≤ 0.05, log2 ratio ≤ -1)
Conditions in all cases: compound concentration: 200 uM; treatment time: 3 h
[1] = target: T1, ALG13 (UniProt Q9NP73)
T1 sequence (whole entry): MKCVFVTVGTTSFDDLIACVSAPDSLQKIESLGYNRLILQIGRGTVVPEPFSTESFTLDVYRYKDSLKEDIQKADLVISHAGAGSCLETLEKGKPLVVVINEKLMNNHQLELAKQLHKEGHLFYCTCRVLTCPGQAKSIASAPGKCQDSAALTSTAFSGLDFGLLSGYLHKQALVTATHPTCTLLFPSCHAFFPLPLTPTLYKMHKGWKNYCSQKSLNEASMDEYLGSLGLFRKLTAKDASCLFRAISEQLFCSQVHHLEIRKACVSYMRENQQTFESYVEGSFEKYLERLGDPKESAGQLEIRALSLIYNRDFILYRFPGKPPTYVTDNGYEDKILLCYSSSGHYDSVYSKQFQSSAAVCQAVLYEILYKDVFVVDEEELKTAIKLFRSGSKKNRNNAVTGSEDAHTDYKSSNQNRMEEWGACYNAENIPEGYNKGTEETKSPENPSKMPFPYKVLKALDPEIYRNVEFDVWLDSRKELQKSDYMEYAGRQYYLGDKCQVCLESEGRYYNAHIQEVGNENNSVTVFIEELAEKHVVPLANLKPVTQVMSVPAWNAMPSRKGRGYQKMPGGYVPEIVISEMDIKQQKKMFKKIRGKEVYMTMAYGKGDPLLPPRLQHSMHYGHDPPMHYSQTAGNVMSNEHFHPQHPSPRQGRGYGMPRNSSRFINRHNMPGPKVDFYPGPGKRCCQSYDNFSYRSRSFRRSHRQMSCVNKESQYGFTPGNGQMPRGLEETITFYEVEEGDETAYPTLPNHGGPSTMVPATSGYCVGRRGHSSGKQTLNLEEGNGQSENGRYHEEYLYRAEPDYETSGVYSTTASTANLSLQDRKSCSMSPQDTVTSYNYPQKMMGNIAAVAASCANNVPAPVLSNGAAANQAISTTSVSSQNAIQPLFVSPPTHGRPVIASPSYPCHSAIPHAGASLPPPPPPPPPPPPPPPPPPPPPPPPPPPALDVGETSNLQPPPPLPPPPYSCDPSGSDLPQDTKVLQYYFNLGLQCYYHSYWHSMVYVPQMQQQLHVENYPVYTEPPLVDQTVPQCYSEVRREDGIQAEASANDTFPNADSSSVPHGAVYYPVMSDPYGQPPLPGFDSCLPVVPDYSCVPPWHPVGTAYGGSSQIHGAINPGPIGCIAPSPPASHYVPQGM
Procedure, shortened: (§1)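 Triplicate samples of HEK293T lysate, 495 µg each, received fragment at 200 µM or vehicle for 3 h, followed by Biotin-Ahx-Ub-VS (0.5 µM final) for 1 h. After NeutrAvidin enrichment of labelled DUBs and LysC/trypsin digestion, peptides were run by diaPASEF LC-MS/MS. The values are average log2 fragment/vehicle ratios from global-median-normalised Spectronaut label-free quantities, tested by unpaired t-test on proteins having ≥2 unique peptides.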

[2] = target: ATXN3 (UniProt P54252)
Chain of ATXN3 (P54252 whole entry): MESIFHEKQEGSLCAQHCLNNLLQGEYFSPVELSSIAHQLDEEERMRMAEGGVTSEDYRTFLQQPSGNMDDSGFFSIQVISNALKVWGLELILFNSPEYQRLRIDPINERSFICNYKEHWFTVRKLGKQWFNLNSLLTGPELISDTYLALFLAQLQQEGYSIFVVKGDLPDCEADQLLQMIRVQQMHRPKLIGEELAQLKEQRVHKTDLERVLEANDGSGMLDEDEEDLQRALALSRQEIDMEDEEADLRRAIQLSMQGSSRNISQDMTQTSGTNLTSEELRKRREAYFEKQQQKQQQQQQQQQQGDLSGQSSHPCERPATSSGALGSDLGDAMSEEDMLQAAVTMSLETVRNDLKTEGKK
Procedure, shortened: as §1

[3] = target: T2, BAP1 (UniProt Q92560)
T2 sequence (whole entry): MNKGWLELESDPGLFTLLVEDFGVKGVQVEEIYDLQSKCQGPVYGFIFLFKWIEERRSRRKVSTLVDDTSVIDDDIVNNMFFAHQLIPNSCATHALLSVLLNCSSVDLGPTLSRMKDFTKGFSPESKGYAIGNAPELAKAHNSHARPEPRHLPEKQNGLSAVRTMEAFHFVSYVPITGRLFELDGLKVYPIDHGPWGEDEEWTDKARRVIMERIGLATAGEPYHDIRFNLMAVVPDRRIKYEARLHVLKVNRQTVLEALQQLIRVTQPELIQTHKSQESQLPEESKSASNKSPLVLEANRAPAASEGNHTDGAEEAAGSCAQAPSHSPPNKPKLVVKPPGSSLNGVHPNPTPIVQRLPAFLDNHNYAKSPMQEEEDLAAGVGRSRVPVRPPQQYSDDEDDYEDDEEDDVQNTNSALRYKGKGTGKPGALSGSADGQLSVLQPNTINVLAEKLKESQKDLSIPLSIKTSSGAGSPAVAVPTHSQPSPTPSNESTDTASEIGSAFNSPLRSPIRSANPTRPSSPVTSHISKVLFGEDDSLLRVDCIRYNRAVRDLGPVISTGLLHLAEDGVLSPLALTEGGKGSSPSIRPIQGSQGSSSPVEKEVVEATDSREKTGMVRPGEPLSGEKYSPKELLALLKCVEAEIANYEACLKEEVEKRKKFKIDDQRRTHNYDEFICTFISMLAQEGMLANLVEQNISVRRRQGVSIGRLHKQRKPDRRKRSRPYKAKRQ
Procedure, shortened: as §1

[4] = target: EIF3F (UniProt O00303)
Chain of EIF3F (O00303 whole entry): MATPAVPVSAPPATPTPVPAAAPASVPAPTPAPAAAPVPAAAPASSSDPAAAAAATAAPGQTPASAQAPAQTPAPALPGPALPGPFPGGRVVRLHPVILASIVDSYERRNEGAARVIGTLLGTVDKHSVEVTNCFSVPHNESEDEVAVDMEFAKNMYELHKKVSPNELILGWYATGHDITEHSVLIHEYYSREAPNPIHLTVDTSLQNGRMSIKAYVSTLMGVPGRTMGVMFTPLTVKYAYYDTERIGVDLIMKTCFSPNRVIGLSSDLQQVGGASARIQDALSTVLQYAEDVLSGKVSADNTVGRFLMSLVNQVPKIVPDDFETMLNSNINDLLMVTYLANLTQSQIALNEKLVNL
Procedure, shortened: as §1

[5] = target: EIF3H (UniProt O15372)
Chain of EIF3H (O15372 whole entry): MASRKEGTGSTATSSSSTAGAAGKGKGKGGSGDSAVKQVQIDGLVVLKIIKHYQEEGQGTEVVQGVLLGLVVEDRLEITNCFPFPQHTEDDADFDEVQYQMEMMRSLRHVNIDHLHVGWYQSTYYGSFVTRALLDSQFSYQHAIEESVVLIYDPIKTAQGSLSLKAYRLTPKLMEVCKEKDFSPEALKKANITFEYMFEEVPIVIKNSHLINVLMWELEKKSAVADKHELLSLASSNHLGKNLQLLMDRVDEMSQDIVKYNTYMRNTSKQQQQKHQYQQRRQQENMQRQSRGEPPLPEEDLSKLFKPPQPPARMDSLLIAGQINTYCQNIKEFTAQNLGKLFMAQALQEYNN
Procedure, shortened: as §1

[6] = target: T3, FAM105A (UniProt Q9NUU6)
T3 sequence (whole entry): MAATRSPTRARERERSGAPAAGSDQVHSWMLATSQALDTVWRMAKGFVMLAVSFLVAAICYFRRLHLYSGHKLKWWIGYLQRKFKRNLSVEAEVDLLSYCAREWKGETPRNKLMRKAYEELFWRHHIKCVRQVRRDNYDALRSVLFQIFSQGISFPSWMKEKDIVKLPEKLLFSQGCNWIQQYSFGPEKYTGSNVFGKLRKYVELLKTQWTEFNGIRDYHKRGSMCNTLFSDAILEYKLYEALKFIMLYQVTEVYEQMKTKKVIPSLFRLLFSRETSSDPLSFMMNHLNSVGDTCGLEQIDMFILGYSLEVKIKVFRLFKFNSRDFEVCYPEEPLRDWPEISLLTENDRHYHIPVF
Procedure, shortened: as §1

[7] = target: OTUB1 (UniProt Q96FW1)
Chain of OTUB1 (Q96FW1 whole entry): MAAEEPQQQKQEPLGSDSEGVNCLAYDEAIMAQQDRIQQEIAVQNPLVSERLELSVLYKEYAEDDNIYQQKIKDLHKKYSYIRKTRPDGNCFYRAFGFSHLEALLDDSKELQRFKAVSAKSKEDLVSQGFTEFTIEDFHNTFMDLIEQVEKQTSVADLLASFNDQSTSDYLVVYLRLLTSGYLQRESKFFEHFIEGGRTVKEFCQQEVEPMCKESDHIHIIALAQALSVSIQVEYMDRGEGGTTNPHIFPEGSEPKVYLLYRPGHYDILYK
Procedure, shortened: as §1

[8] = target: T4, OTUD4 (UniProt Q01804)
T4 sequence (whole entry): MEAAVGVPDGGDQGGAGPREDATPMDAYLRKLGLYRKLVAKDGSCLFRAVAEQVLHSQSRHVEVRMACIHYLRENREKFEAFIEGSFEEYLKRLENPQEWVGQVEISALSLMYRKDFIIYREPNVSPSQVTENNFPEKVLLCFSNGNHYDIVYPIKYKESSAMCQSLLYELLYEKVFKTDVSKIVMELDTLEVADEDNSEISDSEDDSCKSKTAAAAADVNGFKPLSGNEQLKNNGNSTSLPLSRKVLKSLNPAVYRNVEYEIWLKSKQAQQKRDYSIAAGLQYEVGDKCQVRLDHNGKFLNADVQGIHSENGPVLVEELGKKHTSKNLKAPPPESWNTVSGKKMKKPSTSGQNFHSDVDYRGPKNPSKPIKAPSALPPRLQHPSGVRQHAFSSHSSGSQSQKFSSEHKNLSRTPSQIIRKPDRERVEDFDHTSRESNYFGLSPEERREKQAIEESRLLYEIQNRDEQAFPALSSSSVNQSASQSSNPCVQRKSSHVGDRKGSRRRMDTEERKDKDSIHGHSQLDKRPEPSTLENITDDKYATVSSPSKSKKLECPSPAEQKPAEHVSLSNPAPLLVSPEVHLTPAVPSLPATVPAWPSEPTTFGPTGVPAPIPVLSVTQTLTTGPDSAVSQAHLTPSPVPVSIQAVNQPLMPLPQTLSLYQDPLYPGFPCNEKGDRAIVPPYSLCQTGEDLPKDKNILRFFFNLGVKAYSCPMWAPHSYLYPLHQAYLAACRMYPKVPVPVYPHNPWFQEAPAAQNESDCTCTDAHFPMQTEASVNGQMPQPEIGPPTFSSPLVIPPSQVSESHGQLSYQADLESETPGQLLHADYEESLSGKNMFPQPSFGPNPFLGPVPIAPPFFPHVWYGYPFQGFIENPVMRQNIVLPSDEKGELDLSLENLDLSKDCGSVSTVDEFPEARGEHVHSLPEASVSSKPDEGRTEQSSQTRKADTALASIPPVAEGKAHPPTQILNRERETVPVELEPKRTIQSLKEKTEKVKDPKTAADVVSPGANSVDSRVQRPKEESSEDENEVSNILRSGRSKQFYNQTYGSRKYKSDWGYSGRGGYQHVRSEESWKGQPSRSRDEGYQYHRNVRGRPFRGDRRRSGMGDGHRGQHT
Procedure, shortened: as §1

[9] = target: T5, OTUD5 (UniProt Q96G74)
T5 sequence (whole entry): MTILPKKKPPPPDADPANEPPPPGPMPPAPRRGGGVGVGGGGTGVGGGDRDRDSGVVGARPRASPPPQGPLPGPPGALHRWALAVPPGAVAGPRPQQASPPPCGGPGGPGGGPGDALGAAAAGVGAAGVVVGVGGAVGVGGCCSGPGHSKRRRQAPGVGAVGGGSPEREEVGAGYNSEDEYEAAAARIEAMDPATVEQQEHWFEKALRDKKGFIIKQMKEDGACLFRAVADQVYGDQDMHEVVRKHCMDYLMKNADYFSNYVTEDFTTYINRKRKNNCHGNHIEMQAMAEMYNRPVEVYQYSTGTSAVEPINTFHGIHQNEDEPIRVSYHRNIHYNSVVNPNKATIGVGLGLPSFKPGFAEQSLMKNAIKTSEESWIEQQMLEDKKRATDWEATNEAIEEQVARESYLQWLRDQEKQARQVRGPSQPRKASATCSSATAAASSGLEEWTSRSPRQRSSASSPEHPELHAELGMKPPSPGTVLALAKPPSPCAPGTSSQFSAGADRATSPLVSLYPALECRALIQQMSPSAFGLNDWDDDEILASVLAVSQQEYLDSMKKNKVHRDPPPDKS
Procedure, shortened: as §1

Measured: log2 ratio of Biotin-Ahx-Ub-VS probe labelling

O=C(CCl)Nc1cccc(NC(=O)c2ccccc2)c1
inactive: [1] 0.117 | [2] 0.278 | [4] -0.291 | [5] 0.304 | [6] -0.516 | [7] -0.202 | [8] 0.39 | [9] -0.0636
active: [3] -3.32
